We go through 94 molecules from PubChem BioAssay AID1851 (National Center for Advancing Translational Sciences (NCATS), 2009).

What is called AC50 is the midpoint of the concentration-response curve, whichever way the signal moves.

SMILES strings stand for the structures. “And” between values parts separate entries of the source, which are not always exact repeats. Equal values may be shown once. About 4,000 (25%) of roughly 16,000 compounds were called active. Not shown: some 26% with an inconclusive outcome. Only a sample is shown. A number with no mark means an inactive call. Calls follow the shape of the dose curve; as a rule, active = well fitted curve in the direction sought with a large enough effect; inconclusive = small, poorly fitted or top-dose-only effect, or effect the other way; inactive = no such curve, though single readings can be large or run the other way.
% is scaled to controls: 0 for no effect and ±100 for the full control effect.

Chain of Cytochrome P450 2C9 (Homo sapiens) (P11712 whole entry, looked up): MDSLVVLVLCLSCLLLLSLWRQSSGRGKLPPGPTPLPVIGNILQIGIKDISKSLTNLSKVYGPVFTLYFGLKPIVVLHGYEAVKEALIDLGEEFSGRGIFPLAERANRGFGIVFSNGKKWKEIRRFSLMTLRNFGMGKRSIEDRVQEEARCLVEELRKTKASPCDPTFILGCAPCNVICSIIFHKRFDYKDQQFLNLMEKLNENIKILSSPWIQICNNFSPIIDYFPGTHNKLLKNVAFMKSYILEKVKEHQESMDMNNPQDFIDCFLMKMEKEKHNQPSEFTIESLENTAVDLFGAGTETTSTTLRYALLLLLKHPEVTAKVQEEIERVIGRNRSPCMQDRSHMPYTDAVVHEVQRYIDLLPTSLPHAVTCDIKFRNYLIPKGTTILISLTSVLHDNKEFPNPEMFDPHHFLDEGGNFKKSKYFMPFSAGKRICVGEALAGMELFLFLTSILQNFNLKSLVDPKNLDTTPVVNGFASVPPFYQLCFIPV

This assay has as its target Cytochrome P450 2C9 (Homo sapiens) (UniProt P11712). As to the kind of experiment: Cytochrome panel assay with activity outcomes. Conditions: recombinant CYP, pro-luciferin dealkylation, luminescence, p450-cyp2c9; series mostly up to 57.1 µM; activity, negative = inhibition: at the top concentration.
As to `Cc1noc(C)c1-c1ccc2ncnc(N3CCC(C(=O)O)CC3)c2c1`, the activity, negative = inhibition is 14.5% [at 2.29 µM].
As to `CO[C@H]1COC(=O)C/C=C\[C@H](C)[C@@H](NS(=O)(=O)c2ccc(C)cc2)COC(=O)C/C=C\[C@@H]1C`, the activity, negative = inhibition is -17.2% [at 11.4 µM] and -4.44% [at 11.4 µM].
With `C[C@@H]1/C=C\CC(=O)OC[C@H]2O[C@@H](C=C[C@@H]2O)[C@H](C)/C=C\CC(=O)OC1`, the activity, negative = inhibition was -2.72% [at 11.4 µM].
Still for that read-out and setting: for `CS(=O)(=O)Nc1cccc(-c2ccc3ncnc(N4CCNCC4)c3c2)c1` the value was -12.1% [at 2.29 µM].
For `CC1=c2c(oc3cc(O)c(Nc4c(C)cc(O)cc4O)c(C)c23)=CC(=O)C1=Nc1c(C)cc(O)cc1O`, the AC50 was 3.16 µM (active).
On to `Cc1ccc(-n2ccc(=O)c(-c3ccnc(SCc4cccc(Cl)c4)n3)n2)cc1`, for which the AC50 was 3.16 µM (active).
Regarding `Cn1c(C(F)(F)F)nc2c(=O)oc3ccccc3c21`, the “activity, negative = inhibition” value is -17.9%.
Turning to `CCNc1ncc2ncc(=O)n(Cc3ccc(F)cc3)c2n1`, the concentration at half-maximal activity (AC50) was 20 µM (active).
In the case of `O=C(CNC(=O)c1ccco1)OC(C(=O)c1ccccc1)c1ccccc1` (centres undefined), the AC50 is 25.1 µM (active).
In the case of `Cc1ccc(Cn2nc(C)c(NC(=O)c3cc(-c4ccco4)on3)c2C)cc1`, the half-maximal activity concentration (AC50) is 12.6 µM (active).
As to `CN(C)c1ccnc(Oc2ccc(Cl)cc2)c1C#N`, the AC50 was 20 µM (active).
As to `CN(C)C(=O)c1ccc(-c2ccc3ncnc(NCc4ccccc4)c3c2)cc1`, the “activity, negative = inhibition” value is 13.4% [at 2.29 µM].
For `N#Cc1ccc(CN2CCC3(CC2)CCN(C(=O)c2cc(C(F)(F)F)cc(C(F)(F)F)c2)CC3)cc1`, the “activity, negative = inhibition” value was -20.2%.
For `CC(C)N1CCN(c2ccncc2S(=O)(=O)N2CCCCC2)CC1`, the activity, negative = inhibition is -8.32% [at 11.4 µM].
With `COc1cccc(/C=N\NC(=O)c2cc(OCC(F)(F)F)ccc2OCC(F)(F)F)c1`, the “activity, negative = inhibition” value was -8.34%.
As for `CNC(=O)[C@H](C)[C@H]1C[C@]1(C)[C@H](NC(=O)OCc1ccccc1)c1ccccc1`, the AC50 is 10 µM (active).
Consider `COc1ccc2[nH]cc(CCNc3ccnc(-c4ccc(C(=O)N(C)C)cc4)n3)c2c1`, for which the activity, negative = inhibition was -14% [at 2.29 µM].
Regarding `O=C(Oc1ccc(OC(=O)c2ccco2)c(S(=O)(=O)c2ccc(Br)cc2)c1)c1ccco1`, the AC50 is 0.708 µM (active).
Consider `COc1ccc(-c2nc3cnc(Nc4cccc(OC)c4)nc3n(CCC#N)c2=O)cc1`, for which the “activity, negative = inhibition” value is 4.66%.
Take `COc1cccc(NC(=O)COC(=O)c2nc3nccc(C)n3n2)c1`: the “activity, negative = inhibition” value is -20%.
The same measure, in the same setting: for `CCCCNc1nc(SC)nc2nc[nH]c12` the value was -18.3% [at 11.4 µM].
As for `CCOc1cc(C2CC(=O)c3c(ccc4ccccc34)N2)ccc1O` (centres undefined), the AC50 was 3.16 µM (active).
For `COc1ccc(CCCC(=O)NC2CCCCC2)cc1`, the concentration at half-maximal activity (AC50) was 10 µM (active).
With `CCN(CC(=O)O)CC(=O)O`, the “activity, negative = inhibition” value was 8.87% [at 11.4 µM].
For the molecule `O=[N+]([O-])c1ccccc1N/N=C/c1c[nH]c2ccccc12`, the AC50 is 7.94 µM (active).
For the molecule `Cc1cnn(CCC(=O)NNC(=S)Nc2ccc(F)cc2)c1`, the “activity, negative = inhibition” value was -25.6%.
As for `NCCCCCCCCCCN`, the “activity, negative = inhibition” value is 3.55%.
Turning to `CC(C)=NO[C@@H](C)CN1CCCCc2nc(C)c(C)cc21`, the activity, negative = inhibition was 19.8% [at 11.4 µM].
As to `Cc1c(N(C)C)c(=O)n(-c2ccccc2)n1C`, the activity, negative = inhibition was 2.35% [at 25.6 µM].
On the same count and under the same terms, for `FC(F)(F)c1ccccc1-c1nc(NCCN2CCOCC2)c2ccccc2n1` the value was 12.6% [at 2.29 µM].
As to `Cc1cccc(CNc2cc(-c3c(C)noc3C)ncn2)c1`, the activity, negative = inhibition was -2.84% [at 2.29 µM].
Consider `Cc1ccccc1OCCCN1CCCC1`, for which the AC50 entry is “inactive”.
With `Cc1ccc(-c2nnc(C)c(N3CC(C)OC(C)C3)n2)cc1` (centres undefined), the AC50 was 17.8 µM (active).
On to `CCOC(=O)c1cnc(-c2ccccc2)nc1Oc1ccccc1`, for which the AC50 was 6.31 µM (active).
For the molecule `COc1ccc(O[C@H]2C=C[C@@H](c3ccccc3)O[C@H]2CO/N=C(/C)CCC(=O)OC[C@@H]2O[C@H](c3ccccc3)C=C[C@@H]2Oc2ccc(OC)cc2)cc1`, the activity, negative = inhibition was -3.16% [at 11.4 µM].
Regarding `O=C(NCc1ccccc1)C(c1ccc(F)cc1)N(Cc1ccco1)C(=O)c1ccccn1` (centres undefined), the AC50 was 15.8 µM (active).
Take `CCCCCCCC/C=C\CCCCCCCC(=O)NCc1ccc(O)c(OC)c1`: the “activity, negative = inhibition” value was -9.24%.
Turning to `Cc1nn(C)cc1C(C(=O)NC1CCCCC1)N(C(=O)Cc1cccs1)c1ccc(C(C)C)cc1` (centres undefined), the AC50 is 25.1 µM (active).
For `CN1C(=O)C[C@H](c2ccccc2)C1=O`, the AC50 entry was “inactive”.
For `CC(C)C(O)(C#CCN1CCCC1)c1ccccc1` (centres undefined), the “activity, negative = inhibition” value was -10.7%.
In the case of `CC(C)C(=O)Cc1ccc2ccccc2n1`, the activity, negative = inhibition is 7.52% [at 11.4 µM].
Consider `OCCCCNCc1ccc(OCc2ccccc2Cl)cc1`, for which the “activity, negative = inhibition” value is 15.7%.
With `CCC(=O)N(Cc1ccco1)c1nc(-c2ccccc2)cs1`, the AC50 was 2.51 µM (active).
In the case of `CNC(C)c1cc(OC)ccc1OC` (centres undefined), the “activity, negative = inhibition” value is -8.77%.
For `CCCNS(=O)(=O)c1ccc(OCC(=O)OC)cc1`, the AC50 is 7.08 µM (active).
As for `Cc1ccc(/C(O)=C2/C(=O)C(=O)N(CCCn3ccnc3)C2c2ccccn2)cc1` (centres undefined), the AC50 was 4.47 µM (active).
Still for that read-out and setting: with `CC(NC(=O)C1(C)CC1(Br)Br)C(C)(C)C` (centres undefined) the figure was 31.6 µM (active).
Same read-out and setting: for `CC(C)(C)CC(=O)NC(=S)N1CCCCCC1` the value was “inactive”; for `CC(C)CO[C@H](c1ccc2c(c1)OCO2)[C@H](C)Br`, 2 µM (active).
Regarding `Cc1ccc(NC(=O)C2CCN(S(C)(=O)=O)CC2)cc1`, the “activity, negative = inhibition” value is 8.67%.
Turning to `CCCS(=O)(=O)N1CCN(CC2CC=CCC2)CC1` (centres undefined), the “activity, negative = inhibition” value was -43.6%.
On to `COc1cccc(-c2cncnc2NC2CCNCC2)c1`, for which the activity, negative = inhibition is 28.5% [at 2.29 µM].
Take `C=CCN1CCN(c2nc3ccccc3nc2C#N)CC1`: the AC50 is 20 µM (active).
With `CCc1ccccc1N1C(=O)c2cccc3c(N4CCOCC4)c([N+](=O)[O-])cc(c23)C1=O`, the AC50 is 15.8 µM (active).
Regarding `COc1ccccc1OCCn1cc(C(=O)c2ccco2)c2ccccc21`, the AC50 is 0.562 µM (active).
For the molecule `c1ccc(-c2ccc(N3CC[C@@]4(CCCNC4)C3)cc2)cc1`, the “activity, negative = inhibition” value is -3.55%.
Turning to `Cc1cc(N2CCN(C)CC2)n2nc(-c3ccc(Cl)cc3)nc2n1`, the activity, negative = inhibition is 6.91% [at 11.4 µM].
With `CC(C)=NNc1ncnc2nc[nH]c12`, the activity, negative = inhibition was -11.9% [at 11.4 µM].
`COc1ccc(C(=O)N2CCC3(CC2)CN(C(=O)Nc2cccc(C#N)c2)C3)cc1`: the “activity, negative = inhibition” value is -1.23%.
Take `N#Cc1cccc(NC(=O)N2CC3(CCN(C(=O)c4cnccn4)CC3)C2)c1`: the “activity, negative = inhibition” value was 6.68%.
`CCOc1ccc(/C=C/C2=Cc3c(sc(NC(=O)CSc4n[nH]c(N)n4)c3C#N)C(C)(C)C2)cc1`: the AC50 was 10 µM (active).
For `Cc1cc(OCCn2cc(/C(N)=N/O)c3ccccc32)ccc1Cl`, the AC50 is 12.6 µM (active).
`NC(N)=N[C@@H]1C(O)[C@H](N=C(N)N)[C@@H](O)C(O)[C@H]1O` (some centres undefined): the activity, negative = inhibition is 13.6% [at 11.4 µM].
Consider `CC1(C)CC(NCc2ccc3c(c2)OCO3)CCO1` (centres undefined), for which the “activity, negative = inhibition” value was 5.26%.
As to `O=C(N/N=C/c1ccccn1)c1ccc(Br)o1`, the “activity, negative = inhibition” value is -46.8%.
On to `Cc1ccc(S(=O)(=O)N[C@H]2COC(=O)CC=C[C@@H](C)[C@H]3C=C[C@H](O)[C@@H](COC(=O)CC=C[C@H]2C)O3)cc1`, for which the activity, negative = inhibition was -13.5% [at 11.4 µM] and 14.3% [at 11.4 µM].
As for `Cc1ccc(CNC(=O)Cn2c(=O)oc3ccccc32)o1`, the “activity, negative = inhibition” value is -2.17%.
With `CCOc1nc(N=C(N)N)nc2c(C)cccc12`, the “activity, negative = inhibition” value is -3.81%.
`O=C(c1nn(Cc2ccccc2)c(=O)c2ccccc12)N1CCN(C/C=C/c2ccccc2)CC1`: the AC50 was 3.98 µM (active).
Consider `Cc1ccc(C)c(NC(=O)Cn2nnc(C(=O)NCc3cccs3)c2N)c1`, for which the “activity, negative = inhibition” value was -22%.
For the molecule `O=C(Nc1ccc(F)cc1Cl)c1ccc2c(=O)n3c(nc2c1)CCCCC3`, the “activity, negative = inhibition” value is -38.3%.
Take `CC(C)[C@H](Sc1nc(N)nc2nc[nH]c12)C(=O)O`: the activity, negative = inhibition is 12.2% [at 11.4 µM].
As to `CCOC(=O)Cc1cc(=O)n2[nH]c(C)c(C#N)c2n1`, the “activity, negative = inhibition” value was -6.59%.
For `COc1ncc2nc(CCc3ccccc3)c(=O)n(C)c2n1`, the “activity, negative = inhibition” value is -24.3%.
As to `Cc1ccc(S(=O)(=O)n2ccc(-c3cccc(OCc4c(F)cccc4Cl)c3)n2)cc1`, the AC50 was 1.58 µM (active).
Consider `N#Cc1cccc(-c2cncnc2-n2ccnc2)c1`, for which the activity, negative = inhibition is 12.2% [at 2.29 µM].
Turning to `Cn1cnc([N+](=O)[O-])c1Sc1nc(N)nc2c1ncn2Cc1ccccc1`, the activity, negative = inhibition was 4.6% [at 11.4 µM].
On to `COc1ccc(NC(=O)c2cc3n(n2)C(C(F)(F)F)CC(c2ccc4c(c2)OCO4)N3)cc1OC` (centres undefined), for which the AC50 result is “inactive”.
Still for that read-out and setting: for `C[C@@H](C1=C(CCN(C)C)Cc2ccccc21)c1ccccn1` the value was 0.501 µM (active); for `CC(=O)Nc1ccc(NC2=Nc3ccccc3N3C2=Nc2c(c(C)nn2-c2ccccc2)C3c2ccccc2)cc1` (centres undefined), 1.78 µM (active).
In the case of `COc1ccc2nccc(C(=O)O)c2c1`, the “activity, negative = inhibition” value is 4.55% [at 25.6 µM].
`Clc1ccc(-c2nc3ncccn3c2Nc2ccc3c(c2)OCCO3)cc1`: the AC50 was 4.47 µM (active).
As to `CC1(C)CC(=O)c2c(Cc3ccccc3)n[nH]c2C1`, the AC50 was 14.1 µM (active).
Regarding `Cc1sc2nc(C3CC3)nc(SCC(=O)N3CC(=O)Nc4ccccc43)c2c1C`, the AC50 is 1 µM (active).
For the molecule `CC1(C)OC(C(N)=O)C(C(N)=O)O1` (centres undefined), the “activity, negative = inhibition” value was -8.75%.
Regarding `CC1=NN(c2ccc(F)cc2)C(=O)C1C(c1cccc(O)c1)c1c(C)[nH]n(-c2ccc(F)cc2)c1=O` (centres undefined), the AC50 was 4.47 µM (active).
As to `Cc1cccc2cc(CN(Cc3ccccc3)C(=O)c3cccc(F)c3)c(Cl)nc12`, the AC50 was 2.24 µM (active).
Consider `CCN(CCO)C[C@H]1CCC[C@H]2CCCC[C@@H]21`, for which the activity, negative = inhibition was 1.06% [at 11.4 µM].
As for `Nc1cc(C(=O)O)[nH]c(=O)n1`, the activity, negative = inhibition is 7.9% [at 11.4 µM].
Take `CCOC(=O)n1c(=O)n(Cc2c(Cl)cccc2Cl)c2ccccc21`: the AC50 was 3.98 µM (active).
Regarding `C[C@](O)(c1ccccc1)c1nccc2ccccc12`, the activity, negative = inhibition was -17.3% [at 11.4 µM].
In the case of `COc1cc(CNCc2cccs2)ccc1OCC(N)=O`, the “activity, negative = inhibition” value was 3.66%.
`CC(C)(C)NC(=S)Nc1ccc(Nc2ccccc2)cc1`: the AC50 is 7.08 µM (active).
With `COc1ccc(CCN2C(=O)C(O)=C(C(=O)c3ccco3)C2c2cccs2)cc1OC` (centres undefined), the concentration at half-maximal activity (AC50) is 1.41 µM (active).
